# ± gives the standard deviation of the averaged measurements.
# System: SW480
# Test: cell viability (CellTiter-Glo) relative to plate median (fraction of plate median); higher = more viable cells
# Details: 5 µM; treatment time 24 h; reporter: 7TFP
# Procedure, shortened: (§1)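 Luminescence, normalised well by well to the plate median, is tabulated as a mean of independent replicates. There were two replicates, run on colorectal cancer lines stably transduced with lentiviral TCF/Wnt firefly luciferase reporters and dosed with library compounds at a final 5 µM for 24 h. Readouts were firefly luciferase or CellTiterGlo on parallel plates.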
row,SMILES,cell viability
1,CN[C@@H]1[C@@H](O[C@H]2O[C@H](CO)[C@@H](N)[C@H](O)[C@H]2O)OC2C[C@@H](N)[C@@H](O[C@H]3[C@H](O)[C@@H](O)[C@H](N)C[C@@H]3N)OC2[C@@H]1O (some centres undefined),0.965 ± 0.037
2,Cc1ccnc(NS(=O)(=O)c2ccc(N)cc2)n1,0.953 ± 0.04
3,C[C@]12C=CC(=O)C=C1CC[C@@H]1[C@@H]2[C@@H](O)C[C@@]2(C)[C@H]1CC[C@]2(O)C(=O)COC(=O)CCC(=O)O,1.03 ± 0.014
4,COc1cc(OC)c2ccc(=O)oc2c1,1.07

# System: DLD1
# Test: TCF/Wnt firefly luciferase reporter signal relative to plate median (fraction of plate median); higher = higher Wnt reporter signal
# Details: 5 µM; treatment time 24 h; reporter: 7TFP
# Procedure, shortened: as §1
row,SMILES,TCF/Wnt firefly luciferase reporter signal
1,Cc1c(NC(C)C)c(=O)n(-c2ccccc2)n1C,0.95 ± 0.21
2,C=CCCCCCCCCCCCC(O)CC(O)CO (centres undefined),0.964 ± 0.05
3,Cc1onc(-c2c(Cl)cccc2Cl)c1C(=O)N[C@@H]1C(=O)N2[C@@H]1SC(C)(C)[C@@H]2C(=O)O,1 ± 0.042
4,Cc1nnc(NS(=O)(=O)c2ccc(N)cc2)s1,0.957 ± 0.04
5,CC(=O)Oc1ccc(O)cc1,1.07 ± 0.042
6,CCC(C)C(N)=O (centres undefined) [2-Methylbutyramide],1.16 ± 0.071
7,Cc1ccc(=O)n(-c2ccccc2)c1,0.952 ± 0.17
8,COc1c2occc2c(OC)c2c(=O)cc(C)oc12,1.2 ± 0.099
9,CC1CCc2cc(F)cc3c(=O)c(C(=O)O)cn1c23 (centres undefined),0.953 ± 0.039
10,CCCCCCNC(=O)n1cc(F)c(=O)[nH]c1=O,0.971 ± 0.13
11,NCCS,1.21 ± 0.021
12,O=C(/C=C/c1ccc(O)cc1)c1ccc(O)cc1O,1 ± 0.15
13,"COC(=O)C[C@H]1C(C)(C)C2(O)OC34CC2C(=O)[C@]1(C)C3CC[C@]1(C)C4=CC(=O)O[C@H]1c1ccoc1 (stereo partly drawn) [8beta-HYDROXYCARAPIN, 3,8-HEMIACETAL]",0.866 ± 0.067
14,CC(CCC(=O)O)C1CCC2C3CCC4CC(O)CCC4(C)C3C=CC12C (centres undefined),0.902 ± 0.071
15,CCN(CC)CCNc1ccc(CO)c2sc3ccccc3c(=O)c12,1.16 ± 0.18
16,N#Cc1ccc2c(c1)N(CCCN1CCC(O)CC1)c1ccccc1S2,0.981 ± 0.056
17,C[n+]1cc2c3c(ccc2c2ccc4cc5c(cc4c21)OCO5)OCO3,1 ± 0.081
18,CN1CCN(C(c2ccccc2)c2ccccc2)CC1,0.977 ± 0.12
19,CC(C)c1c(O)ccc2c1CC[C@H]1[C@@](C)(CO)CCC[C@]21C,1.06 ± 0.19
20,C=CCSCC1Nc2cc(Cl)c(S(N)(=O)=O)cc2S(=O)(=O)N1 (centres undefined),1.06 ± 0.071

row,SMILES,TCF/Wnt firefly luciferase reporter signal
1,Cc1cc(O)c(C)c(O)c1C(=O)O,0.792 ± 0.36
2,C[C@@H]1C(=O)O[C@H]2C[C@@]34[C@H]5C[C@@H](C(C)(C)C)[C@]36[C@@H](OC(=O)[C@@H]6O)O[C@@]4(C(=O)O5)[C@]21O,1.15 ± 0.021
3,COC(=O)[C@@H]1[C@H]2C[C@H]3c4[nH]c5ccccc5c4CCN3C[C@@H]2CC[C@@H]1O,0.919 ± 0.16
4,CC(=O)O[C@@H]1C=C[C@]2(C)C(C[C@@H](OC(C)=O)[C@]3(C)C4=CC(=O)O[C@H](c5ccoc5)[C@@]4(C)CCC23)C1(C)C (some centres undefined),1.09 ± 0.021
5,CC(C)CCC[C@@H](C)C1CC[C@H]2[C@@H]3CCC4CC(=O)CC[C@]4(C)[C@H]3CC[C@]12C (some centres undefined),0.955 ± 0.045
6,CC(=O)Nc1ccc(OC(=O)c2ccccc2O)cc1,1 ± 0.095
7,C=C(C)[C@@H]1C[C@H]2O[C@](O)(C/C(C)=C\C(=O)/C=C(/C)C[C@@H]3OC(=O)[C@]24O[C@@H]34)[C@H]1O [bipinnatolide F],1.01 ± 0.059
8,CC12CC3CC(C)(C1)CC(N)(C3)C2,1.04 ± 0.064
9,COc1ccc(-c2oc3cc(OC)c(OC)c(OC)c3c(=O)c2OC)cc1OC,0.986 ± 0.049
10,CCC1(C)OC(=O)N(C)C1=O (centres undefined),0.965 ± 0.0085
11,CCOC(=O)C(C)(C)Oc1ccc(Cl)cc1,1.24 ± 0.021
12,Cc1cc(O)c2c(c1)C(=O)c1cccc(O)c1C2=O,0.893 ± 0.15
13,"NC(C(=O)O)C(O)C(=O)O (stereo not drawn) [d,l-threo-3-HYDROXYASPARTIC ACID]",1.14 ± 0.27
14,COc1ccc2c(c1)OC/C(=C\c1ccc(OC)c(O)c1)C2=O,0.972 ± 0.11
15,Cn1c(=O)[nH]c2ncn(C)c2c1=O,1.05 ± 0.13
16,CN(C)C(=O)Nc1ccc(Cl)c(Cl)c1,1.14 ± 0.099
17,CN[C@@H]1[C@@H](O[C@H]2O[C@H](CO)[C@@H](N)[C@H](O)[C@H]2O)OC2C[C@@H](N)[C@@H](O[C@H]3[C@H](O)[C@@H](O)[C@H](N)C[C@@H]3N)OC2[C@@H]1O (some centres undefined),1.08 ± 0.028
18,Cc1ccnc(NS(=O)(=O)c2ccc(N)cc2)n1,0.924 ± 0.019
19,C[C@]12C=CC(=O)C=C1CC[C@@H]1[C@@H]2[C@@H](O)C[C@@]2(C)[C@H]1CC[C@]2(O)C(=O)COC(=O)CCC(=O)O,1.075 ± 0.0071
20,COc1cc(OC)c2ccc(=O)oc2c1,1.02 ± 0.084

# From the supplement of paper PMC6522484
